Source: PubChem
LDHA inh = qHTS assay for inhibitors of human lactate dehydrogenase; activity change, % (values are at about 110 or 230 µM); AID 1347041, 2019; purified LDHA, NADH/diaphorase-resazurin fluorescence; active compounds read low; 480,000 tested, 0.15% active; in the data active = activity change below about -30%; inconclusive = mostly about -25% to -30%;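 note: plate controls were DMSO wells for no effect and wells without enzyme for full effect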
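Enzyme activity of human lactate dehydrogenase 5 (2 nM; 0.06 mM NADH, 0.2 mM pyruvate, 5 min, RT) is measured via a resazurin/diaphorase fluorescence readout of residual NADH.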
PI4K2A inh = qHTS for small molecular inhibitors of PI4K2A; activity change, negative = inhibition, % at 76.9 µM; 420,000 tested, 0.13% active; purified PI4K2A, ADP-Glo luminescence, 1 h; active compounds read low; Phosphatidylinositol 4-kinase type 2-alpha (Homo sapiens), Q9BTU6; in the data active = activity change below about -50%; inconclusive = mostly about -30% to -49%;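 note: -100% = wells without enzyme as full effect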
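Compounds are screened against recombinant PI4K2A using PI as substrate and ATP, the latter dispensed at 300 microM. Reactions run one hour at ambient temperature before ADP-Glo detection; full inhibition defined by wells lacking enzyme.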
DRD3 agonist = qHTS of D3 Dopamine Receptor Agonist: qHTS. D(3) dopamine receptor (Homo sapiens), P35462. D3R DiscoveRx beta-arrestin cells, luminescence, 90 min. max activation, %. 410,000 tested, 0.58% active. AID 652048, 2013; in the data active = max activation above about 30%; note: 0% is about no effect
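Agonist-mode cell screen: cells plated at 1500/well and incubated overnight at 37 °C, then exposed to library compounds for 90 min at 37 °C. Detection reagent was added for 30–60 min at room temperature, and luminescence was read.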
DRD3 antagonist = qHTS of D3 Dopamine Receptor Antagonist: qHTS; D(3) dopamine receptor (Homo sapiens), P35462; D3R cells, DiscoveRx beta-arrestin luminescence, antagonist mode; active compounds read low; max response, negative = inhibition, %; 360,000 tested, 2.5% active; in the data active = max response below about -50%; inconclusive = no clear call, values can overlap the other calls; note: % is set by controls: 0 for no effect and ±100 for the full control effect
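Cells plated overnight at 1500 cells/well, then exposed to library compounds with dopamine controls for 90 minutes at 37 degrees C. DiscoveRx reagent added for 30–60 minutes at room temperature; luminescence read, quantitative HTS format.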
RGS4 inh = Inhibitors of Regulator of G Protein Signaling (RGS) 4: qHTS | Regulator of G-protein signaling 4 (Homo sapiens), P49798 | Transcreener GDP fluorescence polarization, RGS4-accelerated GTP hydrolysis | Potency, µM (doses to about 114 µM), for inactives: at the top dose activity change, negative = inhibition, actives largely listed as inhibitors | 390,000 tested, 0.039% active; active = well fitted inhibition curve with a large enough effect; inconclusive = small, poorly fitted or top-dose-only effect; inactive = no such curve, though single readings can be large or run the other way; note: potency is the fitted concentration of half-maximal effect; % is set by controls: 0 for no effect and ±100 for the full control effect; nearly all actives have a fitted effect of over 75% in size
Target sequence (P49798 whole entry, looked up): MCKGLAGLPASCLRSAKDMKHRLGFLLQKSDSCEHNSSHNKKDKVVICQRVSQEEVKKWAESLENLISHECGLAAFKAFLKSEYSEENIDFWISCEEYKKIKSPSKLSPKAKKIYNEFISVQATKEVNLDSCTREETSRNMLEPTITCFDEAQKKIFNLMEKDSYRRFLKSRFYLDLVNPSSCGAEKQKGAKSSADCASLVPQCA
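MLSMR compounds (23 nl, pin-transferred) preincubated 10 min at room temperature with a 500nM (2x) first reagent, then RGS4 at 900nM (2x) plus Transcreener GDP mix added; fluorescence polarization (620/688 nm) read before and after 90 min at 30 °C.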
pAkt inh = HTS Assay for Inhibitors of Akt Phophorylation: Primary Screen | Neuro2A IGF-stimulated pAkt S473 HTRF, 20 min; active compounds read low | 360,000 tested, 0.32% active | activity change, % for hits at 50 µM; in the data active = activity change below about -80%; inconclusive = mostly about -51% to -80%; note: % is set by controls: 0 for no effect and ±100 for the full control effect
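Single-point screen (50 µM final compound) in Neuro2A cells stimulated 20 min with 6 nM IGF at 37 deg C. After lysis, Ser473-phosphorylated Akt read by HTRF (ex 330 nm, em 615/665 nm) as the 665/615 ratio.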
* marks the source's active call; other numbers are inactive results; i = inactive; ? = inconclusive; / = no result shown; ! = a repeat was not active; [ ] = remark or other dose. Most compounds without a hit are left out; they make up all but 2.8% or so of the library.

SMILES	LDHA inh	PI4K2A inh	DRD3 agonist	DRD3 antagonist	RGS4 inh	pAkt inh
O=C(CN1CCN(c2ccccc2O)CC1)Nc1ccc2c(c1)CCC2	2.9	0.6	-12.0	-71.5*	15.9%	i
COc1cc(OC)c(OC)cc1CN(C)CC1CCCN(CCc2ccccc2F)C1 (centres undefined)	0.6	-8.1	-3.4	-51.2*	-11.0%	i
N#Cc1c(N2CCN(C(=O)c3ccco3)CC2)nc(-c2ccccc2)c2c1CCCC2	2.0	-1.9	37.5*	17.8	?	i
CCN(CC)S(=O)(=O)c1cc(NC(=S)Nc2ccccc2F)ccc1C	4.4	/	/	/	/	/
Cc1ccsc1/C=N/NC(=O)c1c[nH]c2ccccc12	-0.2	2.8	-0.9	-51.4*	-29.0%	i
O=C(NCCc1ccccn1)c1ccc(OC2CCN(CCc3ccccc3)CC2)cc1	-2.2	2.6	-27.6	-61.6*	-18.4%	i
O=S(=O)(/C=C/c1ccccc1)Nc1ccc(Sc2nncs2)cc1	-4.2	/	/	/	/	/
Cc1cc(C(=O)N/N=C/c2ccc([N+](=O)[O-])cc2)c2ccccc2n1	-2.7	-1.1	-1.5	-4.0	13.4%	i
Cc1[nH]c(C)c(S(=O)(=O)Nc2cccc(Cl)c2C)c1C(=O)N1CCCCC1	-2.7	-2.1	-4.6	-51.2*	9.9%[11.4 µM]	i
CCCCn1c(=O)[nH]c(=O)c2c1nc(CCc1ccccc1)c(=O)n2CCOC	3.1	/	/	/	/	/
COc1cccc(/C(O)=C2\C(=O)C(=O)N(c3ccccn3)C2c2ccccc2OC)c1 (centres undefined)	-1.7	4.4	-0.9	-50.5*	33.9%	i
Cc1c(NC(=O)c2c(NC(=O)CNC3CC3)sc3c2CCCC3)c(=O)n(-c2ccccc2)n1C	-88.7*	3.7	-5.0	-2.9	-1.9%	i
COCCn1nnnc1C(c1cc2cccc(C)c2[nH]c1=O)N1CCN(c2ccccc2F)CC1 (centres undefined)	10.4	-8.0	-2.2	-53.5*	-6.5%	-89.6%*
CCOc1ccccc1N1CCN(CC(=O)NC(C)c2ccccc2)CC1 (centres undefined)	-6.3	-9.7	-22.1	-89.1*	-4.4%	i
COC(=O)c1ccccc1NC(=O)CCCn1c(C)c2cnn(-c3ccccc3)c(=O)c2c1C	-0.9	-3.2	-9.1	/	-9.6%	/
Cc1ccc2nc(NC(=O)CN(C)S(=O)(=O)c3cccc4nsnc34)sc2c1	0.0	-5.0	-2.8	?	-20.2%	-101.0%*
O=C(Nc1ccc(Cl)c2ncsc12)c1ccc(S(=O)(=O)N2CCCCC2)cc1	-1.8	/	/	/	/	/
Cc1ccc(Cn2c(-n3nc(C)c(C)c3C)nc3c2c(=O)n(CC(N)=O)c(=O)n3C)cc1	1.3	/	/	/	/	/
CCCc1cc(=O)oc2c(CN3CCN(C)CC3)c(O)ccc12	1.0	2.1	32.3*	5.0	6.8%	i
Cn1c(=O)n(CC(=O)NC2CCCCC2)c(=O)c2ccccc21	-2.8	-2.0	-6.6	-58.5*	9.9%	i
COC(=O)c1sccc1NC(=O)Nc1cc(C)cc(C)c1	-1.9	-1.2	4.8	14.9	9.0%	i
COc1ccc(CNC(=O)Cc2c(C)c3ccc(OC)c(OC)c3oc2=O)c(OC)c1	0.5	/	/	/	/	/
CCN(Cc1ccccc1)c1ccccc1	-1.6	3.3	-8.8	22.4	7.3%	i
CC[C@@H](C)[C@@H](C(=O)N1CCN(C(=O)OC(C)(C)C)CC1)n1cc(CCCCNC(=O)OC(C)(C)C)nn1	-4.0	-0.7	53.0*	142.4	19.6%	i
CC(=O)SCC(=O)N=c1sc2cc(F)ccc2n1C	-7.2	7.9	45.8*	59.9	-0.6%	i
COc1ccccc1CNS(=O)(=O)CCNC1CC1	3.3	-5.8	32.1*	-3.2	-15.6%	i
Cc1cc(S(=O)(=O)c2ccc(Cl)cc2)nc(S(=O)(=O)c2ccc(Cl)cc2)c1C#N	-2.9	-1.0	-16.6	-76.5*	/	i
Cc1ccc(C)c(CS(=O)(=O)Cc2nc(C)no2)c1	-1.3	/	/	/	/	/
OCc1cccc(N=Cc2ccc(Cl)cc2Cl)c1	-5.5	/	/	/	/	/
